KCNQ2 block: rat KCNQ2 potassium channel inhibitors, primary screen, cell-based, CHO-K1, FluxOR thallium flux, B-score; Potassium voltage-gated channel subfamily KQT member 2 (Rattus norvegicus), O88943; actives 1.1% (n = 310,000); B-score at 10 µM; 20 min; hits give low values;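 active = fluorescence ratio B-score at most minus 3 library SDs, with starting brightness B-score within 2 library SDs, cut at about -5.5 in these data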
KCNQ2 enhance: potentiators of rat KCNQ2 potassium channel; Potassium voltage-gated channel subfamily KQT member 2 (Rattus norvegicus), O88943; CHO-K1 KCNQ2, FluxOR thallium flux fluorescence; hits give high values; B-score at 10 µM; actives 0.54% (n = 310,000); AID 2239, 2010;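 active = fluorescence ratio B-score at least 3 SD of library B-scores, with initial fluorescence B-score within 3 of them, cut at about 5.3 in these data; same plate scores as AID 2156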;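 also: B-score of peak minus minimum over baseline fluorescence ratio after K+ and Tl+ stimulus; positive B-score means potentiation of KCNQ2 with more thallium influx and brighter signal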
KCNQ2 block conf: rat KCNQ2 potassium channel inhibitors, confirmation, cell-based, thallium flux | shares compounds with KCNQ2 block | KCNQ2-expressing cells, inhibition; hits give low values | activity change, negative = inhibition, % at 10 µM | actives 57% (n = 1,000) | AID 493025, 2011;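 also: 0% = vehicle wells and values are ratio percent relative to vehicle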
KCNQ1 spec: human KCNQ1 channel inhibition, counter-screen for KCNQ2 inhibitor project, cell-based, FluxOR thallium flux. KCNQ1-expressing cells, FluxOR thallium flux fluorescence; hits give low values. actives 15% (n = 1,000). shares compounds with KCNQ2 block. activity change, negative = inhibition, % at 10 µM;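 active = activity change at least 3 SD of negative controls below their mean in both duplicate wells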;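 also: CHO cells stably transfected with KCNQ1 and depolarized by potassium stimulus; peak minus minimum fluorescence over baseline after thallium addition; 0% = vehicle negative control and -100% = blank without thallium stimulus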
CHO parental ctr: thallium flux change in parental CHO cells, counter-screen for KCNQ2 inhibitor project; actives 14% (n = 1,000); shares compounds with KCNQ2 block; AID 493029, 2011; activity change, % at 10 µM; hits give low values;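 also: 0% = vehicle negative controls with stimulus buffer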
KCNQ2 patch conf: rat KCNQ2 channel inhibitors, confirmation, cell-based, automated patch clamp, single concentration; shares compounds with KCNQ2 block; KCNQ2-expressing cells, automated patch clamp current; calls only at 10 µM; actives 49% (n = 550); AID 588531, 2011
Kir21 confirm: mouse Kir2.1 channel blockers, retest, confirmation, cell-based, FluxOR thallium flux, duplicate. Kir2.1-expressing cells, FluxOR thallium flux fluorescence; hits give low values. shares compounds with KCNQ2 enhance. Tl flux remaining, % of negative control (hits give low values), % at 10 µM. actives 41% (n = 2,300);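 active = Primary-screen hit whose thallium flux fell at least 3 control SD below untreated wells in both duplicates, with normal baseline fluorescence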;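 also: 0% = blank wells without stimulus and 100% = stimulated no-compound controls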
Target sequence (P35561 whole entry, looked up): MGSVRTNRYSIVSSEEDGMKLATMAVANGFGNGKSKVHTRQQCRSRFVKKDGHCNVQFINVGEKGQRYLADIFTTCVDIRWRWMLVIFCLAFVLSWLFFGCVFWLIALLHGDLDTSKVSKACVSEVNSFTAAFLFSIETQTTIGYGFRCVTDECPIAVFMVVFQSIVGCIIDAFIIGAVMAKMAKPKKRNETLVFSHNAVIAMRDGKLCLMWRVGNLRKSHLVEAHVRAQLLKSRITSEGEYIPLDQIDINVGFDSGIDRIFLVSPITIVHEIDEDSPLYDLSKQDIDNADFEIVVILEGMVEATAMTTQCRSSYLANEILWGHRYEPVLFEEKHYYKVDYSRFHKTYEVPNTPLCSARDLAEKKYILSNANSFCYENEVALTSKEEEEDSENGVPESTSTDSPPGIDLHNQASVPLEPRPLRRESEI
HEK293 ctr: alters thallium flux in parental HEK293 cells, Kir2.1 counter-screen. FluxOR thallium flux fluorescence; 0% = unstimulated blank wells. FluxOR signal as % of negative control (100 = no effect), % at 10 µM. AID 2105. actives 19% (n = 2,300). shares compounds with KCNQ2 enhance;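 active = dye signal at least 3 control SD above or below untreated wells in both duplicates, raw fluorescence within 3, either direction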;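 also: percent is based on the flux ratio of peak minus minimum fluorescence over baseline F0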
An asterisk follows results filed as active; i = inactive; . = no result shown. A selection: hits, their analogues and other compounds. The true share with any hit is near 1.6%. Unless noted, no rule for the calls is given here.

SMILES	KCNQ2 block	KCNQ2 enhance	others
COc1ccc(CCNCc2ccccc2F)cc1OC	i	1.9
O=P(Nc1ccccc1)(Nc1ccccc1)Oc1cccc(Cl)c1	-7.7*	-7.7	KCNQ2 block conf=i;KCNQ1 spec=i;CHO parental ctr=i
COc1ccc(CC(C)NC2CCCCCC2)cc1 (configuration not stated)	i	0.5
Cc1[nH]c2ccc(OC(F)(F)F)cc2c1CCNCc1cccc([N+](=O)[O-])c1	i	.
CC(C)OCC(O)CN1CC2C[C@@H](C1)Cn1c2cccc1=O (some centres not stated)	i	.
C[n+]1c(-c2ccccc2)cc(CCCCc2cc(-c3ccccc3)[n+](C)c(-c3ccccc3)c2)cc1-c1ccccc1	i	.
Brc1ccc(-[n+]2c(-c3ccccc3)cc(-c3ccccc3)cc2-c2ccccc2)cc1	-8.4*	-8.4	Kir21 confirm=34%*;HEK293 ctr=i
C=C(C)[C@@]12OC3(c4ccccc4)O[C@@H]1C1[C@@H]4O[C@]4(CO)[C@@H](O)[C@]4(O)C(=O)C(C)=C[C@H]4[C@@]1(O3)[C@H](C)[C@H]2OC(=O)/C=C/C=C/c1ccccc1 (some centres not stated)	i	.
Cc1ccc(-c2cc(-c3ccc(C)cc3)[n+](-c3ccc(C(=O)[O-])cc3)c(-c3ccc(C)cc3)c2)cc1	i	.	Kir21 confirm=i;HEK293 ctr=i
CC1CC(NC(=O)C2C3CCC(O3)C2C(=O)O)CC(C)(C)C1 (configuration not stated)	i	0.91
Cc1ccc2[nH]c(C)c(CCNCc3ccco3)c2c1	i	0.72
Cc1cc(-c2ccccc2)cc(-c2ccccc2)[n+]1CCc1ccccc1	-5.7*	-5.7	Kir21 confirm=45%*;HEK293 ctr=i
COc1ccccc1CCNCc1cccc(C(F)(F)F)c1	i	0.14
COc1ccc(-n2c(/C=C/c3ccc(O)cc3)nc3ccccc3c2=O)cc1	i	.
Fc1ccc(C(OCCN2CCCC2)c2ccc(Br)cc2)cc1 (configuration not stated)	i	.	Kir21 confirm=45%*;HEK293 ctr=i
Cc1cnc(NC(=O)CN2CCCCC2)s1	i	0.02
O=P(Nc1cccnc1)(Oc1ccccc1Cl)Oc1ccccc1Cl	i	.
CC1=C2[C@@H]3OC(=O)[C@H](C)C3CC[C@@]2(C)C=CC1=O (some centres not stated)	i	0.34
CCOP(=O)(Cc1cc(C(C)=O)c(C)o1)OCC	i	1.1
Fc1ccc(C(OCCN2CCCC2)c2ccc(F)cc2)cc1	i	2.5
CCCCCc1nc2c(c(=O)c3ccccc3n2C)c(=O)n1C1CCCCCC1	i	.
Clc1ccc(COC(Cn2ccnc2)c2ccc(Cl)cc2Cl)cc1 (configuration not stated)	-8.3*	-8.3
Cc1nc2ccsc2c(=O)n1-c1ccccc1Cl	i	1.5
